Experimental data taken from PubChem BioAssay AID1490 (National Center for Advancing Translational Sciences (NCATS), 2009).
Hit rate of the full screen: of about 310,000 compounds, about 11,000 (3.5%) were called active. About 4% were inconclusive and are not listed. The sample holds actives, similar compounds and a random draw of the others, so the mix is not that of the screen. The call rests on the fitted dose curve; in most records, active means well fitted inhibition curve with a large enough effect; inconclusive means small, poorly fitted or top-dose-only effect, or another doubt; inactive means no such curve, though single readings can be large or run the other way. Non-standard residues stand in square brackets, D forms with d. Residues, ends and D or L forms follow the SMILES beside them. ξ: configuration not given here. *: point of attachment. Cbz = O=C(OCc1ccccc1)*; ξL = CC(C)CC(N)C(=O)O; ξP = O=C(O)C1CCCN1

target: 4'-phosphopantetheinyl transferase ffp (Bacillus subtilis) (UniProt Q9F4F7); assay: qHTS Assay for Inhibitors of Bacillus subtilis Sfp phosphopantetheinyl transferase (PPTase); conditions: Biochemical Sfp PPTase activity;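 further: the enzyme is Sfp with the accession as filed and its product quenches rhodamine fluorescence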;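 on largest response in the series, negative = inhibition: 0% = enzyme reaction without inhibitor and -100% = no enzyme wells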
From the text: Assay Submitter: Michael Burkart, University of California, San Diego
Screening Center PI: Austin, C.P.
Screening Center: NIH Chemical Genomics Center [NCGC]
The covalent attachment of a phosphopantetheinyl (4'-PP) arm to a variety of synthases and other proteins is a key posttranslational protein modification. The 4'-PP is installed on the proteins post-translationally from coenzyme A (CoA) on a conserved serine residue by action of phosphopantetheinyl transferase (PPTase) enzymes. Phosphopantetheinylation is essential for synthase activity, and removal of the PPTase gene precludes natural product synthesis in microorganisms, or in the case of fatty acid biosynthesis, renders the organism unviable. PPTase enzymes belong to a distinct structural superfamily. Within bacteria, these enzymes are grouped into two classes based upon primary structure, the AcpS-Type and Sfp-Type PPTases.
Sfp-type PPTases, corresponding to an activator of surfactin production in Bacillus subtilis, are responsible for modifying type I polyketide and nonribosomal peptide synthases of prokaryotes. Sfp-type PPTases are responsible for the activation of a variety of pathogen-associated virulence factors. Among these compounds are toxins such as mycolactone from Mycobacterium ulcerans, siderophores such as vibriobactin from Vibrio cholerae or mycobactin from Mycobacterium tuberculosis, as well as the mycolic acids which form the waxy cell wall of Mycobacteria. The biosyntheses of these natural products are considered attractive targets for drug design.
In search of small molecule Sfp-PPTase inhibitors, a fluorescence quenching assay was developed for detection of Bacillus subtilis Sfp-PPTase enzymatic activity in a miniaturized high-throughput format. The consensus ybbr acceptor peptide […] was N-terminally labeled with Black Hole Quencher-2 (BHQ-2) and used in combination with rhodamine-labeled coenzyme A as a co-substrate.
Inhibition of Sfp-PPTase was detected by recording the fluorescence intensity change over a 30-minute reaction period at a 525 nm excitation and 598 nm emission. Reagents were supplied by Michael Burkart and Timothy Foley, University of California at San Diego.
This BioAssay deposition is for validation of the developed Sfp-PPtase assay.
Assay Buffer: 50 mM Hepes-Na pH 7.6, 10 mM MgCl2, 0.01% Nonidet P-40, and 0.01% BSA.
3 uL of Sfp-PPTase enzyme (final concentration 15 nM) and 1 uL of substrate mixture (final concentration for rhodamine-CoA and BHQ-2-YbbR 5 uM and 12.5 uM, respectively) dispensed in columns 1, 2, 5 - 48. Columns 1 and 2 used to generate neutral control (uninhibited reaction)
Three uL of reagents, consisting of buffer (in columns 3 and 4 as negative control) and Sfp-PPTase (in columns 1, 2, 5 - 48) were dispensed into 1,536-well Greiner black solid bottom plate. Compounds (23 nL) were transferred via Kalypsys pintool equipped with 1,536-pin array. The plate was incubated for 15 min at room temperature, followed by the addition of 1 uL substrate to start the reaction. The plate was then centrifuged at 1000 rpm for 15 seconds, and the fluorescence intensity recorded on a ViewLux High-throughput CCD imager (Perkin-Elmer) using standard BODIPY optics (525 nm excitation and 598 nm emission). The plate was then incubated for 30 minutes, and a second read on the ViewLux was performed. The fluorescence intensity difference over the 30-minute period was used to calculate the respective reaction rate for each well.
Potency means the concentration at half of the fitted maximal effect.

SMILES | largest response in the series, negative = inhibition | Potency
COc1ccc(CCN2C(=O)CC(N3CCC(C(N)=O)CC3)C2=O)cc1OC (centres undefined) | – | 50.1 µM (active)
C/C(=N\Nc1nc2ccccc2[nH]1)c1cccs1 | -4.19% (inactive) | –
COc1ccc(CNc2ncncc2-c2ccccc2OC)c(OC)c1 | -6.24% (inactive) | –
COc1cc(C=O)c(Br)cc1OCC(=O)NCc1ccccc1 | 11.5% (inactive) | –
CSc1nc2sc3c(c2c(=O)[nH]1)CCc1ccccc1-3 | 2.54% (inactive) | –
Cc1ccc2c(=O)cc(C(=O)NCCc3ccc(S(N)(=O)=O)cc3)oc2c1C | 15.4% (inactive) | –
Cc1c(C)c(C)c2[nH]c(=S)[nH]c2c1C | 7.86% (inactive) | –
CSc1nccc(NC(=O)c2ccc(C(C)(C)C)cc2)n1 | -8.43% (inactive) | –
Cc1ccc(C(=O)Nc2cccc3ncccc23)cc1[N+](=O)[O-] | 9.98% (inactive) | –
CCCC(=O)n1nc(-c2ccccc2)nc1N | -3.09% (inactive) | –
COc1ccc2c3c1OC1CC(O)C=C[C@@]31CCN(C)C2 (some centres undefined) | 17% (inactive) | –
CCOC(=O)c1sc(NC(=O)c2ccncc2)nc1C | -1.23% (inactive) | –
O=C1CSC(=S)N1c1ccc(O)cc1 | -9.51% (inactive) | –
CC(=O)CCC(=O)c1ccc2ccccc2c1 | 7.52% (inactive) | –
CC1CCN(C2=NC(=O)/C(=C/c3ccc(O)cc3)S2)CC1 | 14% (inactive) | –
CN(C)c1nc(NN)nc(Nc2ccc(F)cc2)n1 | -5.52% (inactive) | –
COC(=O)c1c(NC(=O)COc2ccc(Cl)cc2Cl)sc2c1CC(C)(C)NC2(C)C | -6.17% (inactive) | –
Cn1cc(-c2nc3cnc(N4CCNCC4)nc3n(CCC#N)c2=O)c2ccccc21 | -19.5% (inactive) | –
CC(=O)Nc1ccc(S(=O)(=O)Nc2cc(C)cn(Cc3ccc(C)cc3)c2=O)cc1 | 1.38% (inactive) | –
COc1ccccc1C(=O)NNC(=O)CCN1C(=O)/C(=C\c2ccccc2)SC1=S | -10.5% (inactive) | –
Cn1c(CCN2CCCC2)nc2cc(NS(=O)(=O)c3ccccc3)ccc21 | 1.01% (inactive) | –
CCOC(=O)c1cc2n(c1N)-c1ccccc1C2=O | – | 8.91 µM (active)
Cc1ccc(OCC(=O)Nc2ccc(NC(=O)c3cccs3)cc2)c(C)c1 | 29.1% (inactive) | –
CCCn1c2ccccc2c2cnn(CC(=O)NCCCN3CCCCC3CC)c(=O)c21 (centres undefined) | 4.88% (inactive) | –
CC(C)OCCCNC(=O)CN1C(=O)/C(=C/c2ccccc2F)Oc2ccccc21 | -3.78% (inactive) | –
O=C(Cc1ccc(Cl)cc1)NC(=S)Nc1ccccc1O | 12.4% (inactive) | –
O=C(Nc1ccc(S(=O)(=O)Nc2nccs2)cc1)c1cccc(S(=O)(=O)N2CCOCC2)c1 | 10% (inactive) | –

SMILES | largest response in the series, negative = inhibition | Potency
CCN(CC)S(=O)(=O)c1cc([N+](=O)[O-])ccc1NNC(=O)Nc1ccccc1 | – | 56.2 µM (active)
O=C(O)C1C2C=CC(C2)C1C(=O)N1CCN(CCO)CC1 (centres undefined) | – | 20 µM (active)
CCCCCCCCCCOC(=O)Cn1c(COc2ccc(C)cc2)[n+](C)c2ccccc21 | – | 31.6 µM (active)
Cc1ccc(CS(=O)Cc2ccc(C(=O)N3CCOCC3)o2)cc1 (centres undefined) | 9.75% (inactive) | –
COc1ccc(-c2nn(-c3ccccc3)cc2/C=C2/SC(=S)N(CCCC(=O)O)C2=O)c(C)c1 | – | 56.2 µM (active)
Cc1cccc(N2C(=O)CC(SC(N)=Nc3ccccc3)C2=O)c1 (centres undefined) | 10.8% (inactive) | –
O=C(CSc1ncn[nH]1)Nc1ccnc2ccccc12 | 12.4% (inactive) | –
CC1(C)SC2c3ccccc3C(=O)N2[C@@H]1C(=O)NCc1ccco1 (some centres undefined) | -10.3% (inactive) | –
C[N+](C)(C)CCNC(=O)c1cc[n+](Cc2ccccc2)c(/C=N/O)c1 | 3.04% (inactive) | –
Cc1ccc(/C=C2\SC(=S)N(CCC(=O)Nc3ccc(O)cc3)C2=O)cc1 | 15.8% (inactive) | –
Cn1c(N)c(C(=O)COC(=O)c2cc(C(F)(F)F)nc3c(C(F)(F)F)cccc23)c(=O)n(C)c1=O | 13.8% (inactive) | –
COc1ccc(C)cc1NC(=O)CN(C)S(=O)(=O)c1ccc2c(c1)n(C)c(=O)c(=O)n2C | 13.5% (inactive) | –
Cc1ccc(-c2nn(-c3ccccc3)cc2/C=C/C(=O)Nc2cccc(S(N)(=O)=O)c2)cc1 | 12.2% (inactive) | –
CC1(C)CC(=O)c2cnc3nc4ccccc4n3c2C1 | – | 50.1 µM (active)
Cn1c(Cc2cccs2)nnc1SCC(=O)Nc1ccccc1 | 11.4% (inactive) | –
O=C(Oc1ccc(Br)cc1C(=S)N1CCOCC1)c1cccc([N+](=O)[O-])c1 | – | 50.1 µM (active)
O=C(Nc1nnc(-c2ccc(F)cc2)s1)c1c(F)cccc1Cl | 11.5% (inactive) | –
CCOC(=O)Cc1csc(NC(=O)CSc2ccc(Br)cc2)n1 | 11.6% (inactive) | –
CCn1cc(C(=O)N2CC(C)CC(C)C2)c(=O)c2cc(S(=O)(=O)N3CCCC3)ccc21 (centres undefined) | 3.15% (inactive) | –
CCC(C)NCC(=O)Nc1ccc([N+](=O)[O-])cc1C(=O)Nc1ccccc1F (centres undefined) | 8.61% (inactive) | –
O=C(Nc1ccc(Cl)cn1)Nc1cccs1 | – | 39.8 µM (active)
CC(C)CC(NC(=O)C1CCCN1C(=O)[C@@H](C)NC(=O)OCc1ccccc1)C(=O)NCC(N)=O (some centres undefined) (Cbz-[dA][ξP][ξL]G-NH2) | 4.6% (inactive) | –
CC1CN(CCOc2ccccc2[N+](=O)[O-])CC(C)O1 (centres undefined) | -26.3% (inactive) | –
COc1cc(/C=C(/NC(=O)c2ccc(Cl)cc2Cl)C(=O)O)cc(OC)c1OC | 1.15% (inactive) | –
CC(=O)Nc1ccc(/C=N/NC(=O)c2cccs2)cc1 | 9.99% (inactive) | –
CN(CCC1CCOCC1)C(=O)CC1C(=O)NCCN1Cc1cccc(F)c1 (centres undefined) | 18.8% (inactive) | –
Oc1ccc(-c2onc3ccc(Cl)cc23)cc1 | – | 22.4 µM (active)
